# Source: PubChem BioAssay (National Center for Advancing Translational Sciences (NCATS))
# p53 reactivation = re-activators of mutant p53 | H1299 p53-A138V BP100-luciferase reporter, luminescence, 24 h | Potency, µM (series often up to 92.2 µM), for the others: at the top dose activity change, positive = activation, most hits filed as activators | 320,000 compounds, 0.063% hits; note: % of control where 0% means no effect; nearly all actives have a fitted effect of over 45% in size
#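 p53-null H1299 cells stably carrying temperature-sensitive p53-A138V and a BP100-luciferase reporter were pinned with compounds (4-point, 1:5 series) and held 24 hrs at 37 deg C. Luminescence was read 10 min after detection reagent.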
# Eya2 inh = inhibitors of human Eya2 phosphatase activity; O00167; recombinant Eya2, OMFP fluorescence dephosphorylation (OMFP is methylfluorescein phosphate); Potency, µM (top dose mostly 76.9 µM), without a hit: at the highest dose activity, negative = inhibition, actives largely listed as inhibitors; 330,000 compounds, 0.006% hits; note: % is set by controls: 0 for no effect and ±100 for the full control effect
#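 Eya2 (0.2 uM) preincubated 10 min at ambient with compound, then OMFP substrate added at 50 uM; 10 min reaction in 50 mM HEPES pH 7.5, 50 mM NaCl, 5 uM MgCl2, 0.05% BSA, 1 mM DTT. Fluorescence read at Ex 485/Em 525 nm.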
# ClpP mod = qHTS Assay for Activators of ClpP; 340,000 compounds, 1.9% hits; AID 651965, 2013; purified B. subtilis ClpP, FRET peptide cleavage, 20 min; Potency, µM (series often up to 57.5 µM), for the others: at the top dose activity change, negative = active; active = well fitted falling curve with a large enough effect; inconclusive = small, poorly fitted or top-dose-only effect; inactive = no such curve, though single readings can be large or run the other way; note: the source files actives as falling curves though it sought activators and does not explain the sign; nearly all actives have a fitted effect of over 65% in size
# Target sequence (P80244 whole entry, looked up): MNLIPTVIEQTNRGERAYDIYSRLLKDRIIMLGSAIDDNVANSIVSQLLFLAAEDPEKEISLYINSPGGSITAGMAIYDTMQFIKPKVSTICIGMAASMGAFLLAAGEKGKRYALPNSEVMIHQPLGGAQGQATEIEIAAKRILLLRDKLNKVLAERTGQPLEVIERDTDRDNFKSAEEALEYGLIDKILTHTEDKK
#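 FRET quenching reversal measured ClpP activation: 10 microg/mL B. subtilis ClpP at pH 8 with the FRET-FV decapeptide, read at 430 nm after 320 nm excitation. The 20-min minus 0-min signal was scaled between DMSO/no-enzyme wells and ADEP (5.8 microM final).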
# USP2a inh = blocks human ubiquitin-specific protease USP2a; O75604; USP2 core, Ub-CHOP2 coupled fluorogenic reporter, 485/531; Potency, µM (top dose mostly 38.3 µM), for the others: at the top dose activity change, negative = inhibition, usual class: inhibitors; 330,000 compounds, 0.01% hits; AID 463254;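 note: plate controls were DMSO wells for no effect and full inhibition by NEM control for full effect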
#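 Cell-free coupled assay: 10nM USP2 core preincubated 30min RT with compound in Tris-HCl pH 8.0/CaCl2/CHAPS buffer, then 25nM Ub-CHOP2 and 25nM reporter substrate; fluorescence (Ex 485/Em 531) read after 60min RT, normalized to NEM inhibition, concentration-response curves fitted.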
# MmCpn inh = blocks the Methanococcus maripaludis chaperonin Mm-Cpn. purified Mm-Cpn ATPase, ADP Transcreener TR-FRET. Potency, µM (series often up to 76.9 µM), inactives show at the highest dose activity, negative = inhibition, most hits filed as inhibitors. 330,000 compounds, 0.031% hits. AID 504842; note: % is set by controls: 0 for no effect and ±100 for the full control effect; nearly all actives have a fitted effect of over 80% in size
#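 Purified archaeal chaperonin (25 nM final) was preincubated with compound for 10 min at 37°C, then ATP (10 uM final) was added for 30 min at 37°C in Tris pH 7.4/KCl/MgCl2/DTT buffer. ADP was quantified by HTRF Transcreener TR-FRET.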
# a7 integrin act = integrin-mediated muscular dystrophy alleviation activation; 350,000 compounds, 0.064% hits; Potency, µM (top dose mostly 38.3 µM), for inactives: at the top dose activation, actives largely listed as activators; AID 624291; alpha7betagal myoblasts, beta-gal FDG fluorescence, 48 h;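 note: 100% = response of the positive control SU9516; nearly all actives have a fitted effect of over 60% in size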
#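 alpha7betagal+/- myoblasts (passage 13, 250/well) treated 48 h at 37C with compounds at 1:260 dilution of DMSO stock. Lysed, then beta-galactosidase activity read as FDG fluorescence (ex 480/em 540) after 30 min, with pre-read for autofluorescence.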
# Active calls of the source: *; ? = inconclusive; · = no result given; [ ] = dose if it differs, or a comment. Many of the other results were omitted from the sample, so hits are more common in it than they were. Unless noted, calls come from the whole dose curve; as a rule, active = well fitted curve in the direction sought with a large enough effect; inconclusive = small, poorly fitted or top-dose-only effect, or another doubt; inactive = no such curve, though single readings can be large; an effect the other way counts as inactive or inconclusive. Potency is the fitted concentration of half-maximal effect.
SMILES,p53 reactivation,Eya2 inh,ClpP mod,USP2a inh,MmCpn inh,a7 integrin act
FC(F)(F)c1cc(-c2ccco2)nc(-n2nc(C(F)(F)F)cc2C2CC2)n1,8%,14%,28µM*,0%,-1%,3%
O=[N+]([O-])c1cccc(S(=O)(=O)N2CCN(S(=O)(=O)N3CCOCC3)CC2)c1,11%,-2%,-2%,4%,1%,10µM*
O=C(NCCc1csc2nc(-c3cccc(F)c3)nn12)c1ccc(Br)o1,·,·,0%,·,·,·
c1ccc(Oc2nc3ccccc3n3cccc23)cc1,1%,-5%,28µM*,1%,1%,-38%
Cc1ccc(S(=O)(=O)N(C)CCN(C)c2nc(-c3cccs3)nc3ccccc23)cc1,·,·,32µM*,·,·,·
CC1CCCN(S(=O)(=O)c2cccc(C(=O)NCCCN3CCCC3=O)c2)C1 (centres undefined),·,·,-3%,·,·,13%
O=C(Nc1ccc2nc(-c3cccs3)c(-c3cccs3)nc2c1)N1CCCCC1,·,·,-11%,·,·,·
CCOc1ccc(-c2cc3c(=O)n(Cc4nc(-c5ccccc5OCC)oc4C)ccn3n2)cc1Cl,·,·,-4%,·,·,·
CCc1nc2ccc(C(=O)NCc3ccc(N(C)C)cc3)cc2nc1CC,·,·,-3%,·,·,·
CN1CCN(CCOc2ccc(Cc3ccccc3)cc2)CC1,·,-16%,·,-1%,-3%,-41%
COc1cccc(-c2cc3nc(NCCCN(C)C)n(C)c(=O)c3s2)c1,·,·,4%,·,·,·
COc1cc(/C=N/NC(=O)c2nonc2C)ccc1O,5%,-23%,·,0%,0%,2%
COc1ccc(/C=c2\[nH]c(=O)/c(=C/c3ccc(OC)c(OC)c3)[nH]c2=O)cc1OC,·,·,1%,·,·,·
O=C(OCC(=O)C12CC3CC(CC(C3)C1)C2)c1ccc(O)cc1,18%,-1%,-4%,1%,-2%,-16%
Cc1ccc(NC(CC(=O)c2ccccc2)c2ccc(F)cc2)cc1 (centres undefined),?,-1%,0%,1%,1%,-11%
Nc1ccc(O)cc1C(=O)OCC(=O)C12CC3CC(CC(C3)C1)C2,26%,-12%,22µM*,-14%,-4%,-29%
CCCCCCCCN1[C@@H](CC(=O)O)c2ccc(/C=C/C(=O)O)cc2S1(=O)=O,·,·,-11%,·,·,·
CCc1ccc(-c2csc(-c3c[nH]c4ccccc34)n2)cc1,20µM*,-6%,?,-1%,0%,2%
Cc1ccccc1NC(NC(=O)c1cccnc1)C(Cl)(Cl)Cl (centres undefined),8%,-7%,13µM*,-1%,4%,-5%
Cc1c(SCCO)c(=O)[nH]c2cc3c(cc12)OCO3,-2%,-1%,25µM*,5%,-15%,-18%
Cc1ccc(NC(=O)Cn2c(=O)n(Cc3nc(-c4ccccc4)no3)c(=O)c3cc4c(cc32)OCO4)cc1F,·,·,5%,·,·,·
CC(N)(Cc1ccc(O)c(O)c1)C(=O)O (centres undefined),·,-5%,·,·,·,·
COc1ccc2c(COC(=O)c3n[nH]c4ccccc34)cc(=O)oc2c1,?,-8%,28µM*,3%,-13%,-2%
CCOC(=O)NC1(C(F)(F)F)NC(=O)N(c2cccc(C(F)(F)F)c2)C1=O (centres undefined),-2%,-2%,1%,-1%,1%,17%
COc1ccc(-c2nsc(C(=O)N(c3ccc(F)cc3)C(C(=O)NC3CCCC3)c3ccc(OC)cc3)c2N)cc1 (centres undefined),7%,1%,16µM*,-1%,-2%,0%
CCOc1ccc2[nH]c(=O)c(CN(Cc3ccco3)C(=O)c3cccc(F)c3)cc2c1,5%,1%,32µM*,0%,-6%,7%
COc1ccc(-c2cc(C(F)(F)F)n3nc(C(=O)NCc4ccco4)cc3n2)cc1,2%,0%,16µM*,-2%,-10%,13%
